Assay results as given in PubChem BioAssay (NCI).
This is part of a sample that, as a whole, favours compounds with a hit. Of some 83,000 tested, about 20% had one in any assay.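 Single-concentration screen, 48 h exposure, 96-well plates. Endpoint: percent growth. Below 10 = active.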 Active and inactive are the calls of the source.

Each compound was assayed on COLO 205 colon (assay: NCI-60 one-dose screen, 48 h (100 = growth as untreated, 0 = no growth, -100 = all killed)). Conditions: 10 µM unless noted.

Compound	growth
COc1cc(NC(=O)CSc2nc3ccc(Cl)cc3c(=O)n2-c2ccc(F)cc2)cc(OC)c1OC	107% (inactive)
FC(F)(F)c1cccc(-c2[nH]ncc2-c2nnnn2-c2ccccc2)c1	36% (inactive)
COc1cc(CCNc2cnc3cc(N)cc(N)c3n2)cc(OC)c1	136% (inactive)
CCOC(=O)CNS(=O)(=O)CC(=O)c1ccccc1	130% (inactive)
O=C(Nc1ccc(Cl)cn1)C1(c2ccccc2)CCCCC1	103% (inactive)
Brc1c(-c2ccncc2)nc2n1CCS2	120% (inactive)
CC(=O)c1cc(Nc2cc(C)nc(N)n2)cc(C(C)=O)c1	117% (inactive)
Nc1cc(N)c2nc(-c3ccccc3)c(NCCc3ccc(Cl)c(Cl)c3)nc2c1	-62.4% (active)
O=C(Nn1cnc2ccccc21)N1CCCC1	117% (inactive)
O=C1NCCN1/N=C/c1c(Cl)nc2n1CCS2	133% (inactive)
CC(=O)N1N=C(c2ccc(Cl)cc2)CC1c1cn(-c2ccccc2)nc1-c1ccc([N+](=O)[O-])cc1 (stereo not drawn)	93.9% (inactive)
CCCCCC(=C/c1ccccc1)/C=N/N=C(N)N	-93.9% (active)
N#Cc1c(N)nc(Nc2nc3ccccc3[nH]2)nc1-c1ccc(Cl)cc1	94.7% (inactive)
COc1cc(N)c2nccc(C)c2c1OC	116% (inactive)
Cc1ccc(C(=O)NN)cc1	115% (inactive)
COc1cc(OC)c2c(=O)cc(-c3ccccc3)oc2c1	117% (inactive)
Cc1nn(-c2ccccc2)c(N)c1N=C1NC(=O)/C(=C/c2ccc(Cl)cc2)S1	88.4% (inactive)
COCC(=O)NNc1[nH]c(-c2ccc(OC)cc2)cc1C#N	115% (inactive)
CCCOC(=O)c1c(C)n(C)c2scc[n+]12	84.9% (inactive)
Cc1ccc2c(O)c(O)cc(NC(C)CCCN)c2n1 (stereo not drawn)	32.7% (inactive)
CC(=O)N(N=O)c1ccc([N+](=O)[O-])cc1Cl	97.6% (inactive)
Cc1ccc2c(c1)C(=O)CCS2	98.2% (inactive)
O=C(O)/C(Br)=C/c1c[nH]c2ccc(Br)cc12	156% (inactive)
COc1ccc(-n2nnnc2-c2cn[nH]c2C(F)(F)F)cc1	96.8% (inactive)
COc1ccc(C2C3(C#N)C(N)=NC(=C(C#N)C#N)C23C#N)cc1OC (stereo not drawn)	123% (inactive)
CCOC(=O)c1cc(-c2ccc(OC)cc2)[nH]c1NNC(=O)CCOC	109% (inactive)
CC1=C(C)C(=O)C(C(C)C2=C(C)C(=O)C(C)=C(C)C2=O)=C(C)C1=O	104% (inactive)
COc1cc(NC(C)CCCN)c2nccc(C)c2c1OC (stereo not drawn)	50.6% (inactive)
